# Results published in PubChem BioAssay AID1053185 (Broad Institute, 2014).
# Results with a measured potency or affinity are listed apart. Calls of active or inactive are those of the source.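 Rule for the calls: active = cell killing with fitted half-maximal concentration at most twice the top valid dose; inconclusive = flat partial loss of 30 to 70%, or poor fit; inactive = the rest.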
# Experiment: HEK293 cell viability loss – cherry-picked samples, cytotoxicity control, dose response (AID 1053185)
# Conditions: HEK293T viability, ATP luminescence, 72 h; series mostly up to 26 µM; activity change, negative = cytotoxicity: at the top concentration
row,Compound,"activity change, negative = cytotoxicity"
1,C[C@@H]1CN([C@@H](C)CO)C(=O)Cc2cc(NC(=O)C3CCCCC3)ccc2O[C@@H]1CN(C)Cc1ccc(Cl)c(Cl)c1,-9.84% (inactive)
2,COc1cccc(-c2cccc(-c3nc(C(=O)Nc4ccc(-c5ccccc5)cc4)cc4c3[C@@H](CCO)N(S(=O)C(C)(C)C)C4)c2)c1 (some centres undefined),-5.79% (inactive)
3,COc1cc(CN2C[C@@H]3N[C@H](C2)C3c2ccc(-c3ccc(C#N)cc3)cc2)cc(OC)c1 (some centres undefined),-1.68% (inactive)
4,CN(C)C(=O)c1cccc(-c2ccc(C3[C@@H]4CN(Cc5ccccc5F)C[C@H]3N4)cc2)c1 (some centres undefined),-7.48% [at 23.5 µM] (inactive)
5,CO[C@@H](CN(C)Cc1cc(F)ccc1F)[C@@H](C)CN(C(=O)Nc1ccc(C(F)(F)F)cc1)[C@H](C)CO,-11.8% (inactive)
6,C/C=C/c1ccc([C@H]2[C@@H](CO)N3C(=O)CN(Cc4ccc(F)cc4)C[C@@H]23)cc1,-5.85% (inactive)
7,COc1ccc2c3c(n(C)c2c1)[C@@H](CO)N(CC1CC1)CC31CN(C(=O)c2ccc3c(c2)OCO3)C1,-7.78% (inactive)
8,CNC[C@@H]1Oc2cc(C#Cc3ccccc3OC)ccc2S(=O)(=O)N([C@H](C)CO)C[C@H]1C,-0.997% (inactive)
9,O=S(=O)(c1ccc(F)cc1)N1C[C@@H]2N[C@H](C1)C2c1ccc(/C=C/c2ccccc2)cc1 (some centres undefined),-2.66% (inactive)
